Screening data from PubChem BioAssay.
Hits are enriched below; roughly 3.4% of the tested compounds scored in any of these assays.
FBW7 activator: human FBW7 E3 ligase activation, primary screen | AID 1259310 | AlphaScreen FBW7–phospho-cyclin E peptide binding, activator screen | normalized activity (activation), % at 26.1 µM | actives 0.13% (n = 650,000); in the data active means normalized activity above about 1.9%;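 further: purified mutant Fbw7 with reduced substrate affinity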
Target sequence (Q969H0 whole entry, looked up): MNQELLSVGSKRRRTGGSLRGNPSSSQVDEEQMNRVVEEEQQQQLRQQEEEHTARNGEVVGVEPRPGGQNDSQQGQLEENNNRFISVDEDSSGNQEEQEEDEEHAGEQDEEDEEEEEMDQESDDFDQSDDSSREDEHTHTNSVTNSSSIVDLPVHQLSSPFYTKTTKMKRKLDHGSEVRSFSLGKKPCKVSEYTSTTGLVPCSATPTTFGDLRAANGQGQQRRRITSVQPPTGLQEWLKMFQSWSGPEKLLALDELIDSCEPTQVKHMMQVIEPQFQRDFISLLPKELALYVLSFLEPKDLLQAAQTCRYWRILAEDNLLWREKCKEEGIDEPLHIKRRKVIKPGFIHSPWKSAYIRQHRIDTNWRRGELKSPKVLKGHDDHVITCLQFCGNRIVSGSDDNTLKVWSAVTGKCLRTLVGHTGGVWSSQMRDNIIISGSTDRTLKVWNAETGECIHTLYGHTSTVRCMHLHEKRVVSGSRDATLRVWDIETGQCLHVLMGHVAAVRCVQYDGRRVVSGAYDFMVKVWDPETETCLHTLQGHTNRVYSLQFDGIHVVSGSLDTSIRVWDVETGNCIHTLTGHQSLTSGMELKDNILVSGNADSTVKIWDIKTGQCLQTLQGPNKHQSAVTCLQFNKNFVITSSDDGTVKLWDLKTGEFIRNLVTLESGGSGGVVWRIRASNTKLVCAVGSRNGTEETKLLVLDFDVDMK
TEAD-YAP block: TEAD-YAP interaction inhibition; HEK-TIYL cells, TEAD-Gal4/YAP UAS-luciferase luminescence; inhibition, % at 9.12 µM; actives 1.4% (n = 640,000); in the data active means inhibition above about 32%;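 further: 0% = median of test compound wells and 100% = reference inhibitor wells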
MITF primary: inhibitors of human MITF | O75030 | AlphaScreen MITF homodimerization, bead proximity signal | inhibition, % at 2.6 µM | actives 0.91% (n = 650,000); in the data active means inhibition above about 50%;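 further: 0% = vehicle wells with protein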
GPR151 activ: activates the human receptor GPR151; Q8TDV0; PathHunter beta-arrestin GPR151 cells, luminescence; activation, % at 11.2 µM; actives 1% (n = 650,000); in the data active means activation above about 4.9%;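 further: 0% = median of compound wells and 100% = cells with positive control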
Numbers without * were called inactive; . = no result given; ! = repeats disagree.

SMILES | FBW7 activator | TEAD-YAP block | MITF primary | GPR151 activ
CCOC(=O)C1CCN(c2c(NCc3ccc(N(C)C)cc3)c(=O)c2=O)CC1 | 0 | 1 | 5 | 1
NS(=O)(=O)c1cccc(Nc2nccc(-c3ccccc3)n2)c1 | 0 | 91* | 4 | -1
COc1ccc(S(=O)(=O)Nc2cc(F)ccc2C)cc1 | 0 | 52* | 5 | -1
CC(Nc1ncnc2ccc(Br)cc12)c1ccccc1 (configuration not stated) | 0 | 34* | 19 | -1
O=S(=O)(c1cccc2ccccc12)N1CCN(c2ncccn2)CC1 | 0 | 7 | 13 | -1
NS(=O)(=O)c1ccc(CCNC(=O)c2ccc(C#CC3(O)CCCCC3)cc2)cc1 | 0 | 45* | 16 | -1
CC1=CC(=C2C(=O)c3ccccc3C2=O)C=C(C)N1C(C)C | 0 | 67* | 18 | -5
CC(=O)Nc1ccc(Nc2nc(-c3c(C)noc3C)nc3c2ncn3-c2ccsc2)cc1 | 0 | -3 | 10 | -2
COc1ccc(N2CCN(C(=O)c3ccc(OC(C)=O)cc3)CC2)cc1 | 0 | -1 | 14 | -1
COc1cccc(C(=O)Nc2ccc(CC(=O)O)cc2)c1 | 0 | 60* | -3 | -1
COc1ccc(CCNC(=O)c2cccc(Nc3ccc(N4CCOCC4)cc3)n2)cc1 | 0 | 59* | 16 | 4
CCOC(=O)c1ccc(Nc2ccc([N+](=O)[O-])c3nonc23)cc1 | 1.9* | 2 | 12 | 2
COc1ccc(S(=O)(=O)Nc2cc3c(C(C)=O)c(C)oc3c3ccccc23)cc1 | 0 | 69* | -3 | 3
C=CCN(C(=O)c1csnn1)C(C(=O)NC(C)(C)C)c1ccccn1 (configuration not stated) | 0 | 2 | -2 | 0
Cc1ccc(CCC(=O)Nc2ncc(Cc3ccccc3F)s2)o1 | 0 | 51* | 9 | 0
CCOc1ccc(NC(=O)CN2CCN(Cc3ccccc3F)CC2)cc1 | 0 | 2 | 9 | -1
CCOC(=O)c1cnc2c(OC)cccc2c1NCc1ccco1 | 0 | 46* | -5 | -1
Cc1ccc(CNc2nc3ccccc3n2C)cc1 | 1 | 75* | 19 | -8
CCN(c1ccc(OC)cc1)c1ncnc2nc[nH]c12 | 1 | 37* | 6 | -1
CCOc1ccc(N2CC(C(=O)N3CCN(C(=O)C4CC(=O)N(c5ccc(OCC)cc5)C4)CC3)CC2=O)cc1 (configuration not stated) | 0 | -24 | -2 | 2
COc1ccccc1NC(=O)NCCCN1CCN(c2ccccc2OC)CC1 | 0 | 15 | 4 | 1
COc1ccc(/C=C2/Sc3ccc(C(=O)NC(C)(C)C)cc3NC2=O)cc1 | 0 | -4 | -1 | 0
COc1ccc2c(c1)O[C@H](c1ccc3c(c1)OCO3)C(OC(=O)Nc1cc(OC)c(OC)c(OC)c1)C2=O (some centres not stated) | 0 | . | 2 | 0
O=C(Nc1ccc(N2CCOCC2)cc1)c1cc(N2CCN(c3ccccn3)CC2)nc2ccccc12 | 0 | 3 | 5 | -2
CN(C)S(=O)(=O)c1ccc2oc3nnc(SCc4ccccc4)n3c2c1 | 0 | -55 | 14 | -2
SMILES | FBW7 activator | TEAD-YAP block | MITF primary | GPR151 activ
COc1ccc(C2CC(=O)C=C(Nc3cc(Cl)ccc3O)C2)cc1 (configuration not stated) | 2.1* | 3 | 4 | 0
CCOc1ccc(C2C(C#N)=C(N)N(c3ccc(OC)cc3)C3=C2C(=O)CCC3)cc1 (configuration not stated) | 0 | 50* | -1 | 0
Cc1cc2c(cc1S(=O)(=O)Nc1cc(F)ccc1F)OCC(=O)N2 | 1 | 1 | 10 | 0
O=C(Nc1cccnc1)C(=O)Nc1ccc2c(c1)OCCO2 | 0 | 59* | 22 | -6
O=C(O)CCC/C=C\C[C@@H]1CO[C@H](C(F)(F)F)O[C@@H]1c1ccccc1O | 2.2* | . | 5 | 2
COc1ccc(CN2CCN(c3ccccn3)CC2)cc1O | 0 | 4 | 49 | -1
COc1ccc(NC(=O)c2cc(Cl)ccc2NC(=O)c2cccc([N+](=O)[O-])c2)cc1 | 1 | -1 | 2 | -3
COc1ccc(-c2cc3c(nn2)Nc2ccccc2S3)cc1 | 1 | 86* | 8 | -4
CCOc1cc(C)c(S(=O)(=O)N2CC(C)OC(C)C2)cc1C (configuration not stated) | 0 | -3 | 13 | 1
CC(C)(C)n1cc(-c2cnc3ccccc3n2)cn1 | 0 | 78* | 9 | -8
CC(C)C(=O)Nc1cccc(C(=O)Nc2cccc(O)c2)c1 | 1 | 59* | 14 | -2
O=C(/C=C/c1ccccc1)Nc1sc2c(c1C(=O)O)CCCC2 | 0 | 49* | 3 | 0
COc1cc(/C=C2/C(=N)N3OC(C)=CC3=NC2=O)ccc1OCc1ccc2c(c1)OCO2 | 0 | 48* | 12 | -6
O=C(NCCOC12CC3CC(CC(C3)C1)C2)c1cc([N+](=O)[O-])ccc1Cl | 0 | 33* | 7 | -1
COc1ccccc1-n1c(=O)[nH]c2c(C(N)=O)nc(-c3cccc(O)c3)nc21 | 0 | 34* | 18 | -2
COc1ccc(S(=O)(=O)Nc2cc3c(cc2C(C)=O)OCO3)cc1 | 0 | 38* | 11 | 1
COc1cc(N2CCN(c3ccccc3Cl)CC2)ncn1 | 0 | -7 | -15 | 1
O=C(/C=C/Nc1ccc([N+](=O)[O-])cc1Br)c1ccccc1 | 0 | 43* | 7 | -1
CC1CCN(Cc2cc([N+](=O)[O-])c(O)c3ncccc23)CC1 | -1 | -5 | 42 | -1
Brc1ccc(CN2CCC(N3CCCCC3)CC2)cc1 | 0 | -8 | 42 | -1
COc1cn(CC(=O)NCc2ccc3c(c2)OCO3)c(CSc2nccn2C)cc1=O | 0 | 5 | 6 | 0
O=C(Nc1cccc2cnccc12)c1cccc(S(=O)(=O)N2CCCCCC2)c1 | 0 | 38* | 8 | 1
COc1ccc(OCc2cc(C(=O)NCc3ccc4c(c3)OCO4)no2)c(Cl)c1 | 0 | -5 | -2 | 2
COCc1c(C(=O)N/N=C\c2ccc(O)cc2O)nnn1-c1nonc1N | 0 | 19 | 34 | 2
O=C(COc1ccc(C(=O)c2ccccc2)cc1)Nc1nc2ccccc2[nH]1 | 0 | 7 | -11 | 3
COc1ccc(CCNCc2ccc(N3CCOCC3)cc2)cc1 | 0 | 2 | 53* | 3
CN(C)NC1=CC(=[N+]2CCCC2)CC(C)(C)C1 | 0 | 3 | -10 | 2
CCCCC1=NN2C(=N)/C(=C/c3ccc(Sc4ccc(Cl)cc4)o3)C(=O)N=C2S1 | 0 | 2 | -3 | 0
